DT40 TDP1 CPT – qHTS for Inhibitors of human tyrosyl-DNA phosphodiesterase 1 (TDP1): qHTS in cells in presence of CPT; chicken DT40 Tdp1-/-;hTDP1 cells + 20 nM CPT, ATP luminescence, 48 h; Potency, µM (highest dose often 46.2 µM), for the others: at the highest dose activity change, negative = growth inhibition, usual class: inhibitors; AID 686979, 2013; 420,000 tested, 12% active; further: potency means the concentration at half of the fitted maximal effect; nearly all actives have a fitted effect of over 55% in size
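Chicken DT40 Tdp1-/- cells stably complemented with human TDP1 were seeded at 400 cells/well in medium containing 20 nM camptothecin, exposed to pin-transferred compounds, and grown at 37 °C for at least 48 hr. Viability was read as ATP luminescence.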
HT1080 IDH1KD tx – qHTS for induction of synthetic lethality in tumor cells producing 2HG: qHTS for the HT-1080-IDH1KD cell line. HT-1080 IDH1 knockdown viability, ATP luminescence, 48 h. 360,000 tested, 2% active. Potency, µM (titrated, usually from 46.1 µM), inactives show top-dose activity, negative = toxicity, actives largely listed as cytotoxic. AID 686971, 2013;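 further: potency means the concentration at half of the fitted maximal effect; 0% = DMSO wells and -100% = cell-free medium wells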
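Assay cells: HT-1080 with IDH1 knockdown, 750 per well, RPMI/5% FBS. Exposure: 48 h at 37 °C following 2 h pre-incubation. Read: CellTiter-Glo luminescence; fitted concentration-response, curve class assigned.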
HT1080NT lethal – qHTS for induction of synthetic lethality in tumor cells producing 2HG: qHTS for the HT-1080-NT fibrosarcoma cell line | HT-1080-NT fibrosarcoma viability, CellTiter-Glo ATP luminescence, 48 h | 360,000 tested, 1.6% active | Potency, µM (doses to about 46.1 µM), for the others: at the highest dose activity, negative = less viability, actives largely listed as cytotoxic;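 further: NT is the 2HG producing partner of a matched IDH1 knockdown line; potency means the concentration at half of the fitted maximal effect; 0% = DMSO-treated cells and -100% = media-only wells without cells; nearly all actives have a fitted effect of over 55% in size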
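Read-out is CellTiter-Glo luminescence after 10 minutes at room temperature, following 48 hours' compound treatment of HT-1080-NT cells (750 cells/well, RPMI, 5% FBS, 37 degrees C).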
IL1B secr inh – qHTS for Inhibitors of Inflammasome Signaling: IL-1-beta AlphaLISA Primary Screen; activity change, % at 57.5 µM; THP-1 LPS/ATP IL-1B secretion, AlphaLISA, 16 h; hits give low values; 360,000 tested, 4.7% active; in the data active means activity change below about -50%; inconclusive means mostly about -30% to -49%
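THP-1 cells pretreated 1 hr with compounds (up to 57.5 uM final), then stimulated with LPS (250 ng/mL final) plus ATP (1.25 mM final); secreted IL-1B measured by AlphaLISA after 16 hr, decreased signal indicating inhibition.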
TDP1 cell noCPT – qHTS for Inhibitors of human tyrosyl-DNA phosphodiesterase 1 (TDP1): qHTS in cells in absence of CPT; DT40 Tdp1-/- hTDP1 cells, no CPT, ATP luminescence, 48 h; Potency, µM (series often up to 46.2 µM), for the others: at the highest dose activity change, negative = growth inhibition, most hits filed as inhibitors; 420,000 tested, 15% active; AID 686978, 2013; further: potency means the concentration at half of the fitted maximal effect; nearly all actives have a fitted effect of over 55% in size
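Readout: luminescence from CellTiter-Glo after 30 min in the dark at RT. Cells: DT40 Tdp1-/- with stable hTDP1, 400/well. Exposure: compounds alone, ≥48 hr, 37 °C.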
* hit, by the source's call; ? = inconclusive; / = no result shown; [ ] = another dose, or the depositor's remark. The list is not random: actives were taken first. Their share in the collection is about 19%. Unless noted, the call rests on the fitted dose curve; in most records, active means well fitted curve in the direction sought with a large enough effect; inconclusive means small, poorly fitted or top-dose-only effect, or another doubt; inactive means no such curve, though single readings can be large; an effect the other way counts as inactive or inconclusive. Unless noted, on the % scale 0 is the no-effect control and ±100 the full control effect.

SMILES | DT40 TDP1 CPT | HT1080 IDH1KD tx | HT1080NT lethal | IL1B secr inh | TDP1 cell noCPT
CCCOc1ccc(C2CC(=O)Nc3cc(OC)c(OC)cc32)cc1 (stereo unspecified) | ? | -21% | -2% | 51 | -29%
Cc1noc(/C=C/c2ccco2)c1S(=O)(=O)N1CCC(C(=O)NCc2ccco2)CC1 | -19% | 0% | 6% | -21 | ?
COc1ccc(OCC(=O)NNC(=O)C(=O)Nc2cc(OC)ccc2OC)cc1 | ? | -2% | -2% | 0 | -21%
Cc1ccc(Nc2nc(CSc3nnc(-c4ccc(F)cc4)n3C)cs2)cc1 | 15µM* | 3% | 1% | 0 | ?
COc1cc(-c2noc(C)c2C#Cc2ccccn2)cc(OC)c1OC | 0.65µM* | 2.1µM* | 1.6µM* | 60 | 1µM*
CCOc1ccc(C(=O)N2CCC(c3ccncc3)CC2)cc1 | 13µM* | / | / | / | ?
Cc1ccc(NC(=O)CN(C)CC(=O)Nc2ccc(F)c(Cl)c2)cc1 | -20% | -9% | 6% | -29 | -2%
CN1CCN(C(=O)Nc2ccc3c(c2)N(C)C(=O)c2ccccc2S3)CC1 | -2% | -27% | -2% | 4 | -24%
CN(C(=O)CO)c1c(I)c(C(=O)NCC(O)CO)c(I)c(C(=O)NCC(O)CO)c1I (stereo unspecified) | 1% | / | / | / | -4%
CNc1nc(C)c([N+](=O)[O-])c(Nc2ccc(OC)cc2)n1 | ? | -15% | 3% | 8 | 23µM*
CCN(CC)CCCNC(=O)c1ccc(S(=O)(=O)Nc2ccc(C)c(C)c2)cc1 | ? | -11% | -20% | -4 | 16µM*
Cc1ccc(N2C(=O)C3C4C=CC(CNC(=S)N5CCN(c6ccccc6)CC5)(O4)C3C2=O)cc1 (stereo unspecified) | 18µM* | -3% | -12% | 11 | 18µM*
O=[N+]([O-])c1ccccc1S(=O)(=O)N/C(=N/S(=O)(=O)c1ccccc1)c1ccccc1 | 0% | 12% | 7% | 29 | 7%
COc1ccc(Cn2c(C(=O)O)c(CNCc3ccc(C)o3)c3ccc(OC)cc32)cc1 | 23µM* | / | / | / | -97%
CC(C)NC(=O)C1CCCN(S(=O)(=O)c2ccc3c(ccn3C)c2)C1 (stereo unspecified) | -21% | / | / | / | -19%
Cc1ccc(Cl)cc1N1CCN(Cc2nc3c(c(=O)[nH]c(=O)n3C)n2CCc2ccccc2)CC1 | 16µM* | 7% | 9% | 4 | ?
Cc1ccn2c(NC(=O)c3cccc(Cl)c3)c(-c3ccccc3)nc2c1 | ? | / | / | / | 23µM*
COc1ccc(C2=CCN3CCCCC3C2)c(-c2ccc(OC)c(OC)c2)c1 (stereo unspecified) | ? | 10% | 12% | -22 | ?
Cc1ccc(/C=N/NC(=O)c2cc(C)oc2C)cc1 | 23µM* | 21µM* | ? | -7 | 16µM*
CC(C)c1ccc(CC(=O)N2CCC2(C)C(=O)NCC(C)(C)C)cc1 (stereo unspecified) | ? | -18% | 1% | -74* | 23µM*
CCN1c2ccccc2-c2nc3ccccc3n2C1c1ccco1 (stereo unspecified) | 21µM* | -9% | 6% | -15 | 16µM*
COCCN1C(=O)c2ccccc2C(C(=O)NCCCN2CCCC2=O)C1c1c[nH]c2ccccc12 (stereo unspecified) | -19% | 0% | 0% | 24 | 13%
CCCCc1c(-c2ccccc2OC)ncn1CCc1cccc(Cl)c1 | 16µM* | ? | 18µM* | -25 | 21µM*
CCc1nnc(N2CCN(c3ncnc4c3oc3ccccc34)CC2)s1 | 18µM* | ? | -24% | ? | 18µM*
CCOC(=O)N1CCN(C(=O)c2ccc(NS(=O)(=O)c3ccc(C)cc3)cc2)CC1 | 18µM* | -1% | -6% | 0 | 13µM*
SMILES | DT40 TDP1 CPT | HT1080 IDH1KD tx | HT1080NT lethal | IL1B secr inh | TDP1 cell noCPT
CCC(=O)Nc1ccc(SC#N)cc1C | 6.5µM* | 7.9µM* | ? | -101* | 5µM*
Cc1cccc2cc(CN(Cc3nnnn3C3CCCC3)C3CCCCC3)c(=O)[nH]c12 | 21µM* | -1% | -11% | -12 | ?
CCN1CCN(C(=O)c2cc3c(=O)n(C)c4ccccc4c3n2C)CC1 | 6% | -12% | 1% | -6 | -9%
Cc1ccc(Nc2nc(Cl)nc(NC(C)(C)C)n2)cc1 | ? | -1% | -2% | -15 | 23µM*
CC1CC(C)(C)NC(=S)N1CCCC(=O)NCCc1ccc(Cl)cc1 (stereo unspecified) | -22% | 3% | 2% | 3 | ?
COc1ccc(N2CCN(C(=O)c3ccc(CNS(=O)(=O)c4ccc(C)cc4)cc3)CC2)cc1 | ? | ? | -28% | ? | 12µM*
CC(C)CNc1ncnc2c1ncn2[C@H]1CN(C2CCCC2)C[C@@H](CO)O1 | -23% | 28% | 13% | 13 | ?
CCOc1cc(/C=C2/N=C(c3ccc4c(c3)OCO4)OC2=O)ccc1OC(C)=O | ? | 0% | -3% | -23 | ?
Cc1cc(O)c(C=O)c2c1C(=O)Oc1c(COC(=O)/C=C/C(=O)O)c(O)c(C(=O)O)c(C)c1O2 | -5% | / | / | / | -16%
CCn1c(=O)c2sccc2n2c(CCCC(=O)N3CCN(c4ccc(F)cc4)CC3)nnc12 | 15µM* | / | / | / | 18µM*
Cc1ccc2c(c1)C(=O)C(=O)N2CC(=O)Nc1ccccc1NC(=O)c1ccccn1 | 5.2µM* | -3% | ? | 39 | 5.8µM*
Cc1ccc(NC(=O)C2(C)CCN2Cc2cccc3c2OCO3)cc1O (stereo unspecified) | 16µM* | ? | ? | 0 | ?
CC1(C(=O)NCc2ccccc2)CCC(=O)N1CCCn1ccnc1 (stereo unspecified) | 1% | 23% | ? | -5 | -5%
CCCCOc1ccc(C(=O)NCC(=O)NNC(=O)c2ccco2)cc1 | 8% | 11% | 1% | 8 | -30%
Cc1cc(C)n(-c2nc(C)c(C)c(=O)n2CC(=O)Nc2cccc([N+](=O)[O-])c2)n1 | ? | / | / | / | 16µM*
Cn1c(=O)[nH]c(=O)c2c1nc(CN1CCN(c3cccc(Cl)c3)CC1)n2CCCc1ccccc1 | ? | -2% | -1% | -13 | ?
COc1cccc(CN(C(=O)/C=C/c2ccc(Cl)cc2)C2CCS(=O)(=O)C2)c1 (stereo unspecified) | ? | -17% | -1% | -58* | ?
CC(OC(=O)c1ccc2c(=O)n3c(nc2c1)CCC3)C(=O)NC1CCCCC1C (stereo unspecified) | -15% | 0% | 0% | 7 | -18%
COc1ccc(NC(=O)c2ocnc2C)cc1OC | -3% | -17% | 8% | 3 | -15%
CCOC(=O)C1=C(COc2ccc(F)cc2Cl)NC(=O)NC1c1cc(C)ccc1C (stereo unspecified) | ? | 14% | 8% | 7 | 21µM*

Compound activity (PubChem BioAssay)
